# In PubChem BioAssay (EPA / NIEHS):
# The source made the active and inactive calls. The calls were made as follows: active = hit-call score of the fitted dose curve at least 0.9, where 1 is the maximum; inactive = score below 0.9.
# Tests used:
# Conditions in all cases: mRNA level, 48 h; actives raise or lower the signal
# [1] = read-out: catalase (CAT), CAT (gene 847); experiment: LTEA_HepaRG_CAT: Life Technologies and Expression Analysis (LTEA) Assay for catalase (CAT) using HepaRG (AID 2283452)
# Summary of the method: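 HepaRG cells in serum-free induction medium, 0.5% DMSO vehicle, exposed 48 h in duplicate over 8 half-log concentrations from 100 uM. CAT mRNA measured by qRT-PCR, normalized to ACTB, GAPDH, POLR2A; bidirectional fit versus DMSO.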
# [2] = read-out: flavin-containing dimethylaniline monooxygenases 3 (FMO3), FMO3 (gene 2328); experiment: LTEA_HepaRG_FMO3: Life Technologies and Expression Analysis (LTEA) Assay for flavin-containing dimethylaniline monooxygenases 3 (FMO3) using HepaRG (AID 2283453)
# Summary of the method: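 Differentiated HepaRG cells in serum-free induction medium, exposed 48 h in duplicate to 8 half-log concentrations up to 100 uM in 0.5% DMSO. FMO3 mRNA by qRT-PCR, normalized to ACTB, GAPDH, POLR2A; bidirectional fit vs DMSO.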
# [3] = read-out: Cytochrome P450 (CYP1A1), CYP1A1 (gene 1543); experiment: LTEA_HepaRG_CYP1A1: Life Technologies and Expression Analysis (LTEA) Assay for Cytochrome P450 (CYP1A1) using HepaRG (AID 2283454)
# Summary of the method: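 CYP1A1 transcript levels measured by Fluidigm qRT-PCR against three housekeeping genes, 48 h after chemical dosing of human HepaRG cells (highest concentration 100 uM, half-log steps, 0.5% DMSO vehicle). Gain or loss of signal fitted relative to DMSO.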
# [4] = read-out: CFLAR gene, CFLAR (gene 8837); experiment: LTEA_HepaRG_CFLAR: Life Technologies and Expression Analysis (LTEA) Assay for CFLAR gene using HepaRG (AID 2283455)
# Summary of the method: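 Differentiated HepaRG cells in serum-free induction medium were exposed 48 h in duplicate to eight half-log concentrations up to 100 uM in 0.5% DMSO; mRNA measured by TaqMan qRT-PCR, normalized to ACTB, GAPDH, POLR2A; bidirectional fitting versus DMSO.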
# [5] = read-out: Forkhead box O1 (FOXO1), FOXO1 (gene 2308); experiment: LTEA_HepaRG_FOXO1: Life Technologies and Expression Analysis (LTEA) Assay for Forkhead box O1 (FOXO1) using HepaRG (AID 2283456)
# Summary of the method: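 Differentiated HepaRG cells, in serum-free induction medium with 0.5% DMSO, exposed 48 h in duplicate to 8-point half-log series from 100 uM. FOXO1 mRNA measured by TaqMan qRT-PCR, normalized to ACTB, GAPDH, POLR2A; bidirectional fit versus DMSO.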
# [6] = read-out: growth arrest and DNA damage 45 (GADD45A), GADD45A (gene 1647); experiment: LTEA_HepaRG_GADD45A: Life Technologies and Expression Analysis (LTEA) Assay for growth arrest and DNA damage 45 (GADD45A) using HepaRG (AID 2283458)
# Summary of the method: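 Differentiated HepaRG cells exposed 48 h in serum-free induction medium to 8 concentrations, top 100 uM in half-log steps, 0.5% DMSO. GADD45A mRNA quantified by qRT-PCR, normalized to ACTB, GAPDH and POLR2A; bidirectional fit versus DMSO.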
# [7] = read-out: Forkhead box O3 (FOXO3), FOXO3 (gene 2309); experiment: LTEA_HepaRG_FOXO3: Life Technologies and Expression Analysis (LTEA) Assay for Forkhead box O3 (FOXO3) using HepaRG (AID 2283459)
# Summary of the method: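 Differentiated human HepaRG cells, 48 h post-plating, exposed in duplicate for 48 h in serum-free induction medium; 8-point half-log series from 100 uM in 0.5% DMSO. FOXO3 mRNA by TaqMan qRT-PCR, normalized to ACTB/GAPDH/POLR2A; bidirectional fit versus DMSO.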
# [8] = read-out: ABC Transporter (ABCB1), ABCB1 (gene 5243); experiment: LTEA_HepaRG_ABCB1: Life Technologies and Expression Analysis (LTEA) Assay for ABC Transporter (ABCB1) using HepaRG (AID 2283460)
# Summary of the method: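 HepaRG cells exposed in duplicate for 48 h in serum-free induction medium to eight half-log concentrations up to 100 uM in 0.5% DMSO. ABCB1 mRNA quantified by qRT-PCR, normalised to ACTB, GAPDH and POLR2A; fitted bidirectionally versus DMSO.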
# [9] = read-out: growth arrest and DNA damage 45 (GADD45B), GADD45B (gene 4616); experiment: LTEA_HepaRG_GADD45B: Life Technologies and Expression Analysis (LTEA) Assay for growth arrest and DNA damage 45 (GADD45B) using HepaRG (AID 2283461)
# Summary of the method: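 Transcript level quantified by Fluidigm TaqMan qRT-PCR with three housekeeping genes for normalization, analyzed for up- or down-regulation against 0.5% DMSO. HepaRG cultures dosed 48 h at eight half-log concentrations up to 100 uM, duplicates.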
# [10] = read-out: ABC Transporter (ABCC3), ABCC3 (gene 8714); experiment: LTEA_HepaRG_ABCC3: Life Technologies and Expression Analysis (LTEA) Assay for ABC Transporter (ABCC3) using HepaRG (AID 2283462)
# Summary of the method: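 Transcript level by TaqMan qRT-PCR, normalised to three housekeeping genes, fitted in both directions relative to vehicle. Chemicals tested in duplicate at eight half-log concentrations up to 100 uM for 48 h on HepaRG cells (0.5% DMSO).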
# [11] = read-out: ABC Transporter (ABCB11), ABCB11 (gene 8647); experiment: LTEA_HepaRG_ABCB11: Life Technologies and Expression Analysis (LTEA) Assay for ABC Transporter (ABCB11) using HepaRG (AID 2283463)
# Summary of the method: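 Differentiated human HepaRG cells in serum-free induction medium, dosed in duplicate for 48 h. Eight-point half-log series from 100 uM in 0.5% DMSO; ABCB11 mRNA by qRT-PCR, normalized to ACTB, GAPDH, POLR2A, fitted bidirectionally versus DMSO.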
# [12] = read-out: ABC Transporter (ABCC2), ABCC2 (gene 1244); experiment: LTEA_HepaRG_ABCC2: Life Technologies and Expression Analysis (LTEA) Assay for ABC Transporter (ABCC2) using HepaRG (AID 2283464)
# Summary of the method: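 Endpoint is ABCC2 transcript level from qRT-PCR, normalized to three housekeeping genes and fitted bidirectionally relative to DMSO. Human HepaRG cells received test chemical for 48 h at up to 100 uM (8 points, half-log steps, 0.5% DMSO), duplicate wells.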
# [13] = read-out: Broad substrate specificity ATP-binding cassette transporter ABCG2 (Homo sapiens) (UniProt Q9UNQ0); experiment: LTEA_HepaRG_ABCG2: Life Technologies and Expression Analysis (LTEA) Assay for ABC Transporter (ABCG2) using HepaRG (AID 2283465)
# Summary of the method: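 Differentiated HepaRG cells were exposed for 48 h in serum-free induction medium to 8 half-log concentrations, top 100 uM, in 0.5% DMSO. ABCG2 mRNA was measured by qRT-PCR, normalized to ACTB, GAPDH and POLR2A, with bidirectional fitting versus DMSO.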
# [14] = read-out: ATP-citrate lyase (ACLY), ACLY (gene 47); experiment: LTEA_HepaRG_ACLY: Life Technologies and Expression Analysis (LTEA) Assay for ATP-citrate lyase (ACLY) using HepaRG (AID 2283466)
# Summary of the method: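 Differentiated HepaRG cells exposed 48 h in serum-free induction medium to eight half-log concentrations up to 100 uM in 0.5% DMSO, duplicates. Transcript measured by Fluidigm TaqMan qRT-PCR, normalized to ACTB, GAPDH, POLR2A; bidirectional fit versus DMSO.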
# [15] = read-out: Peroxisomal acyl-coenzyme A oxidase 1 (ACOX1) gene, ACOX1 (gene 51); experiment: LTEA_HepaRG_ACOX1: Life Technologies and Expression Analysis (LTEA) Assay for Peroxisomal acyl-coenzyme A oxidase 1 (ACOX1) gene using HepaRG (AID 2283467)
# Summary of the method: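 HepaRG cells, plated 48 h then switched to serum-free induction medium, were exposed in duplicate for 48 h to 8-point half-log concentrations up to 100 uM in 0.5% DMSO. ACOX1 mRNA was measured by qRT-PCR, normalized to ACTB/GAPDH/POLR2A, and fitted bidirectionally versus DMSO.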
# [16] = read-out: Alkaline Phosphatase, Placental (ALPP) gene, ALPP (gene 250); experiment: LTEA_HepaRG_ALPP: Life Technologies and Expression Analysis (LTEA) Assay for Alkaline Phosphatase, Placental (ALPP) gene using HepaRG (AID 2283468)
# Summary of the method: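 ALPP transcript level, measured by qRT-PCR and normalized to three housekeeping genes (ACTB, GAPDH, POLR2A), after 48 h dosing of differentiated HepaRG in serum-free induction medium. Top concentration 100 uM with half-log dilutions (8 points, 0.5% DMSO, duplicates); bidirectional fitting relative to DMSO.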
# [17] = read-out: Bcl-2 (BAD) gene, BAD (gene 572); experiment: LTEA_HepaRG_BAD: Life Technologies and Expression Analysis (LTEA) Assay for Bcl-2 (BAD) gene using HepaRG (AID 2283469)
# Summary of the method: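 Differentiated HepaRG cells were exposed in duplicate in 0.5% DMSO for 48 h to eight-point half-log concentrations up to 100 uM. BAD mRNA was measured by Fluidigm TaqMan qRT-PCR, normalized to ACTB, GAPDH and POLR2A, and fitted bidirectionally against DMSO.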
# [18] = read-out: Bcl-2 (BAX) gene, BAX (gene 581); experiment: LTEA_HepaRG_BAX: Life Technologies and Expression Analysis (LTEA) Assay for Bcl-2 (BAX) gene using HepaRG (AID 2283470)
# Summary of the method: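 Differentiated HepaRG cells exposed 48 h in serum-free induction medium, eight half-log concentrations from 100 uM, in duplicate, 0.5% DMSO vehicle. BAX mRNA by TaqMan qRT-PCR, normalised to ACTB, GAPDH and POLR2A.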
# [19] = read-out: adenosine kinase (ADK) gene, ADK (gene 132); experiment: LTEA_HepaRG_ADK: Life Technologies and Expression Analysis (LTEA) Assay for adenosine kinase (ADK) gene using HepaRG (AID 2283471)
# Summary of the method: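 Read-out is ADK transcript level measured by qRT-PCR and normalised to three housekeeping genes. Cells are human HepaRG, dosed for 48 h at up to 100 uM in 0.5% DMSO. Gain or loss of signal is fitted against DMSO controls.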
# Sequence of Broad substrate specificity ATP-binding cassette transporter ABCG2 (Homo sapiens) (Q9UNQ0 whole entry, looked up): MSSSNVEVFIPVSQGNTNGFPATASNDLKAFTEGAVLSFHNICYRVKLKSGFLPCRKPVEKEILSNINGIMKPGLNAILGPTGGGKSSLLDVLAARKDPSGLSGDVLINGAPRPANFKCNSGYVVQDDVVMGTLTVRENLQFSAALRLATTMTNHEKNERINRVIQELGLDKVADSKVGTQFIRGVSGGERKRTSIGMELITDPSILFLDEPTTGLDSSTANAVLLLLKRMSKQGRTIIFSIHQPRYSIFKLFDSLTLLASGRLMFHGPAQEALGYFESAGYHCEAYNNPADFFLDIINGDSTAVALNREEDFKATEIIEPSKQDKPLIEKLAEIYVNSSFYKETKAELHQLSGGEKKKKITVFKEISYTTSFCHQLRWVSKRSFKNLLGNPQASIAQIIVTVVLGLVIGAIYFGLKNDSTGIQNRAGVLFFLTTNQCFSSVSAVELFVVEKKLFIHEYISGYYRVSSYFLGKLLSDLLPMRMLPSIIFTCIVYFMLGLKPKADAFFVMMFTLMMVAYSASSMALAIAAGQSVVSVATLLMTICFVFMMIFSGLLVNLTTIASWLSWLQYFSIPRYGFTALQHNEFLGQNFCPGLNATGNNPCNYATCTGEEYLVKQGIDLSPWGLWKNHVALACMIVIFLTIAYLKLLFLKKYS
smiles,measurement,setting,value
[Cl-].[Cl-].[Hg+2],outcome,[1],inactive
same,outcome,[2],inactive
same,AC50,[3],50 µM (active)
same,outcome,[4],inactive
same,outcome,[5],inactive
same,outcome,[6],inactive
same,outcome,[7],inactive
same,outcome,[8],inactive
same,AC50,[9],50 µM (active)
same,outcome,[10],inactive
same,outcome,[11],inactive
same,outcome,[12],inactive
same,outcome,[13],inactive
same,outcome,[14],inactive
same,outcome,[15],inactive
same,outcome,[16],inactive
same,outcome,[17],inactive
same,outcome,[18],inactive
same,outcome,[19],inactive
Clc1ccccc1Cl,outcome,[1],inactive
same,outcome,[2],inactive
same,outcome,[3],inactive
same,outcome,[4],inactive
same,outcome,[5],inactive
same,outcome,[6],inactive
same,outcome,[7],inactive
same,outcome,[8],inactive
same,outcome,[9],inactive
same,outcome,[10],inactive
same,outcome,[11],inactive
same,outcome,[12],inactive
same,outcome,[13],inactive
same,outcome,[14],inactive
same,outcome,[15],inactive
same,outcome,[16],inactive
same,outcome,[17],inactive
same,outcome,[18],inactive
same,outcome,[19],inactive
c1ccc2c(c1)oc1ccccc12,outcome,[1],inactive
same,outcome,[2],inactive
same,AC50,[3],50 µM (active)
same,outcome,[4],inactive
same,outcome,[5],inactive
same,outcome,[6],inactive
same,outcome,[7],inactive
same,outcome,[8],inactive
same,outcome,[9],inactive
same,outcome,[10],inactive
same,outcome,[11],inactive
same,outcome,[12],inactive
same,outcome,[13],inactive
same,outcome,[14],inactive
same,outcome,[15],inactive
same,outcome,[16],inactive
same,outcome,[17],inactive
same,outcome,[18],inactive
same,outcome,[19],inactive
CCCCOC(=O)c1ccccc1C(=O)OCc1ccccc1,outcome,[1],inactive
same,outcome,[2],inactive
same,AC50,[3],15.1 µM (active)
same,outcome,[4],inactive
same,outcome,[5],inactive
same,outcome,[6],inactive
same,outcome,[7],inactive
same,outcome,[8],inactive
same,outcome,[9],inactive
same,outcome,[10],inactive
same,outcome,[11],inactive
same,outcome,[12],inactive
same,outcome,[13],inactive
same,outcome,[14],inactive
same,outcome,[15],inactive
same,outcome,[16],inactive
same,outcome,[17],inactive
same,outcome,[18],inactive
same,outcome,[19],inactive
CC(C)COC(=O)c1ccccc1C(=O)OCC(C)C,outcome,[1],inactive
same,outcome,[2],inactive
same,AC50,[3],59.1 µM (active)
same,outcome,[4],inactive
same,outcome,[5],inactive
same,outcome,[6],inactive
same,outcome,[7],inactive
same,outcome,[8],inactive
same,outcome,[9],inactive
same,outcome,[10],inactive
same,outcome,[11],inactive
same,outcome,[12],inactive
same,outcome,[13],inactive
same,outcome,[14],inactive
same,outcome,[15],inactive
same,outcome,[16],inactive
same,outcome,[17],inactive
same,outcome,[18],inactive
same,outcome,[19],inactive
Brc1ccc(Oc2ccccc2)cc1,outcome,[1],inactive
same,outcome,[2],inactive
same,AC50,[3],50 µM (active)
same,outcome,[4],inactive
same,outcome,[5],inactive
same,outcome,[6],inactive
same,outcome,[7],inactive
same,outcome,[8],inactive
same,outcome,[9],inactive
same,outcome,[10],inactive
same,outcome,[11],inactive
same,outcome,[12],inactive
same,outcome,[13],inactive
same,outcome,[14],inactive
same,outcome,[15],inactive
same,outcome,[16],inactive
same,outcome,[17],inactive
same,outcome,[18],inactive
same,outcome,[19],inactive
CC(C)(C)C(O)(CCc1ccc(Cl)cc1)Cn1cncn1 (stereo not drawn),outcome,[1],inactive
same,AC50,[2],76.7 µM (active)
same,AC50,[3],6.47 µM (active)
same,outcome,[4],inactive
same,outcome,[5],inactive
same,outcome,[6],inactive
same,outcome,[7],inactive
same,AC50,[8],3.45 µM (active)
same,outcome,[9],inactive
same,outcome,[10],inactive
same,outcome,[11],inactive
same,outcome,[12],inactive
same,outcome,[13],inactive
same,AC50,[14],6.24 µM (active)
same,outcome,[15],inactive
same,AC50,[16],80.3 µM (active)
same,outcome,[17],inactive
same,outcome,[18],inactive
same,outcome,[19],inactive
